Data from the antibiotic and cytotoxicity screens of Wong et al. (2023).
The campaign covered roughly 39,000 compounds. About 1,500 (3.8%) were called active. The full list was thinned out, with actives kept by preference.

The molecules below were run on HSkMC (human skeletal muscle cells) (assay: cytotoxicity call (relative viability < 0.9)). Conditions: 10 µM.
`COc1ccc2c3c([nH]c2c1)[C@@H](CO)N(C[C@]13CN(CCc2ccccc2)C1)C(=O)CN1CCOCC1` was tested, and the cytotoxicity call was “inactive”.
With `C[C@H](CO)N1C[C@H](C)[C@H](CN(C)Cc2ccc(C(=O)Nc3ccccc3N)cc2)Oc2ccc(NC(=O)Nc3ccc(C(F)(F)F)cc3)cc2C1=O` the cytotoxicity call was “active”.
With `C[C@@H]1CN([C@@H](C)CO)C(=O)Cc2cc(NS(=O)(=O)c3ccc(Cl)cc3)ccc2O[C@@H]1CN(C)Cc1ccc(-c2ccccc2)cc1` the cytotoxicity call was “inactive”.
In the case of `COc1ccc(S(=O)(=O)Nc2cccc3c2O[C@@H](CN(C)Cc2ccncc2)[C@H](C)CN([C@@H](C)CO)C3=O)cc1`, the cytotoxicity call is reported as “inactive”.
`CCCCCOc1ccc(-c2cc(-c3ccc(C(=O)N[C@H]4C[C@@H](O)[C@@H](O)NC(=O)[C@H]5[C@@H](O)[C@@H](C)CN5C(=O)[C@H]([C@@H](O)CC(N)=O)NC(=O)[C@H]([C@@H](O)[C@@H](O)c5ccc(O)c(OS(=O)(=O)O)c5)NC(=O)[C@H]5C[C@@H](O)CN5C(=O)[C@H]([C@@H](C)O)NC4=O)cc3)no2)cc1` was tested, and the cytotoxicity call was “inactive”.
For `C[C@H]1CCCCO[C@H](CN(C)Cc2ccccc2)[C@@H](C)CN([C@@H](C)CO)C(=O)c2cc(NC(=O)Nc3ccc(C(F)(F)F)cc3)ccc2O1`, the cytotoxicity call was “active”.
With `C[C@@H]1CN([C@@H](C)CO)C(=O)Cc2cc(NC(=O)Nc3ccc4c(c3)OCO4)ccc2O[C@@H]1CN(C)Cc1ccc(C(F)(F)F)cc1` the cytotoxicity call was “inactive”.
With `Cc1cc(C(=O)Nc2cccc3c2O[C@H](CN(C)S(=O)(=O)c2ccc(F)cc2)[C@H](C)CN([C@H](C)CO)C3=O)n(C)n1` the cytotoxicity call was “inactive”.
In the case of `C[C@@H]1CN([C@H](C)CO)C(=O)Cc2cc(NC(=O)Nc3cccc4ccccc34)ccc2O[C@@H]1CN(C)S(=O)(=O)c1cccs1`, the cytotoxicity call is reported as “inactive”.
`C[C@H](CO)N1C[C@H](C)[C@H](CN(C)S(=O)(=O)c2ccc(C(F)(F)F)cc2)OCc2ccccc2-c2c(n(C)c3ccccc23)C1=O` was tested, and the cytotoxicity call was “inactive”.
In the case of `O=C(Nc1ccc(F)cc1)N[C@@H]1C[C@@H]2O[C@H](CO)CC[C@@H]2O[C@@H]1CCc1ccc(-c2ccccc2)cc1`, the cytotoxicity call is reported as “inactive”.
In the case of `Cc1ccc(S(=O)(=O)Nc2ccc3c(c2)C(=O)N([C@@H](C)CO)C[C@@H](C)[C@H](CN(C)Cc2ccc(Oc4ccccc4)cc2)O3)cc1`, the cytotoxicity call is reported as “inactive”.
In the case of `C[C@@H]1CN([C@@H](C)CO)S(=O)(=O)c2ccc(C#Cc3ccncc3)cc2O[C@H]1CN(C)C(=O)Nc1ccc2c(c1)OCO2`, the cytotoxicity call is reported as “active”.
For `COc1ccc(C#Cc2ccc([C@@H]3[C@@H](CO)N4CCCCN(S(=O)(=O)c5cn(C)cn5)C[C@H]34)cc2)cc1`, the cytotoxicity call was “active”.
With `C=CCC[C@H](Cc1ccc(F)cc1)C(=O)O[C@@H](CNC(=O)[C@@H](CC=C)CC(=O)N(CCO)Cc1ccccc1)c1ccccc1` the cytotoxicity call was “active”.
With `CC(C)(O)C#Cc1ccc([C@H]2[C@@H](CO)N3CCCCN(S(C)(=O)=O)C[C@@H]23)cc1` the cytotoxicity call was “inactive”.
`C[C@@H]1CCCCO[C@@H](CN(C)Cc2ccccc2)[C@@H](C)CN([C@@H](C)CO)C(=O)c2cc(NC(=O)CCC(F)(F)F)ccc2O1` was tested, and the cytotoxicity call was “inactive”.
With `CCCCCCCC/C=C\CCCCCCCC(N)=O` the cytotoxicity call was “inactive”.
`COc1ccc(NC(=O)Nc2ccc3c(c2)C(=O)N([C@H](C)CO)C[C@H](C)[C@@H](CN(C)Cc2ccc(Oc4ccccc4)cc2)O3)cc1` was tested, and the cytotoxicity call was “inactive”.
In the case of `COc1ccc(S(=O)(=O)Nc2ccc3c(c2)C(=O)N([C@H](C)CO)C[C@H](C)[C@H](CN(C)C(=O)Nc2ccc(F)cc2)OCCCC[C@H](C)O3)cc1`, the cytotoxicity call is reported as “inactive”.
For `C[C@@H]1CN([C@@H](C)CO)C(=O)Cc2cc(NC(=O)Cn3cnnn3)ccc2O[C@H]1CN(C)S(=O)(=O)c1cn(C)cn1`, the cytotoxicity call was “inactive”.
For `COc1ccccc1C#Cc1ccc2c(c1)O[C@@H](CN(C)Cc1ccncc1)[C@H](C)CN([C@@H](C)CO)S2(=O)=O`, the cytotoxicity call was “active”.
With `C[C@H](CO)N1C[C@H](C)[C@@H](CN(C)C(=O)Nc2ccc3c(c2)OCO3)Oc2ccc(NC(=O)CCN3CCOCC3)cc2C1=O` the cytotoxicity call was “inactive”.
`C[C@@H]1CN([C@H](C)CO)S(=O)(=O)c2ccc(-c3ccc(C(=O)N(C)C)cc3)cc2O[C@@H]1CN(C)C(=O)C1CC1` was tested, and the cytotoxicity call was “inactive”.
In the case of `COC1C(OC(N)=O)C(O)C(Oc2ccc3c([O-])c(NC(=O)c4ccc(O)c(CC=C(C)C)c4)c(=O)oc3c2C)OC1(C)C.[Na+]` (stereo unspecified), the cytotoxicity call is reported as “inactive”.
`C[C@@H]1CN([C@@H](C)CO)C(=O)Cc2cc(NS(=O)(=O)c3ccccc3)ccc2O[C@@H]1CN(C)Cc1ccc(Oc2ccccc2)cc1` was tested, and the cytotoxicity call was “active”.
In the case of `Cc1ccc(S(=O)(=O)Nc2ccc3c(c2)C(=O)N([C@@H](C)CO)C[C@H](C)[C@@H](CN(C)Cc2ccc(Oc4ccccc4)cc2)O3)cc1`, the cytotoxicity call is reported as “inactive”.
With `COc1ccc2c3c([nH]c2c1)[C@@H](CO)N(Cc1ccc(cc1)Cl)C[C@]13CCN(CC1)Cc1ccccc1` the cytotoxicity call was “active”.
For `O=C(C[C@@H]1CC[C@@H]2[C@H](COC[C@H](O)CN2S(=O)(=O)c2ccccc2)O1)NCc1ccncn1`, the cytotoxicity call was “inactive”.
For `Cc1c(/C=N/c2ccc(C(C)C)cc2)sc2ccccc12`, the cytotoxicity call was “inactive”.
With `COc1ccc2c3c(n(c2c1)C)[C@@H](CO)N(Cc1cc(cc(c1)OC)OC)C[C@]13CCN(CC1)C(=O)CN1CCOCC1` the cytotoxicity call was “inactive”.
For `COc1cc(C(=O)N2CCC(N3CCN(C)CC3)CC2)ccc1Nc1ncc2c(n1)N(C)c1ccccc1C(=O)N2C`, the cytotoxicity call was “inactive”.
With `COCC(=O)N1C[C@H](C)[C@H](OC)CN(C)C(=O)c2cc(NC(=O)c3cc(C)on3)ccc2OC[C@@H]1C` the cytotoxicity call was “inactive”.
With `C[C@](N)(Cc1ccc(O)c(O)c1)C(=O)O` the cytotoxicity call was “inactive”.
With `C[C@@H]1CN([C@@H](C)CO)C(=O)c2cc(NC(=O)CCC(F)(F)F)ccc2O[C@@H](C)CCCCO[C@@H]1CN(C)S(=O)(=O)c1ccc(F)cc1` the cytotoxicity call was “inactive”.
With `C[C@@H]1CN([C@@H](C)CO)C(=O)c2cc(NC(=O)Nc3ccc(F)cc3)ccc2O[C@H]1CN(C)S(=O)(=O)c1cn(C)cn1` the cytotoxicity call was “inactive”.
For `CCn1nnc2c(=S)nc[nH]c21`, the cytotoxicity call was “inactive”.
With `C[C@@H]1CCCCO[C@H](CN(C)C(=O)Nc2cccc3ccccc23)[C@@H](C)CN([C@H](C)CO)C(=O)c2cc(NC(=O)C3CCCCC3)ccc2O1` the cytotoxicity call was “inactive”.
For `C[C@@H]1CN([C@H](C)CO)C(=O)Cc2cc(NC(=O)Nc3ccc(C(F)(F)F)cc3)ccc2O[C@H]1CN(C)Cc1ccc(C(=O)O)cc1`, the cytotoxicity call was “inactive”.
In the case of `C[C@@H]1CN([C@H](C)CO)C(=O)Cc2cc(NC(=O)Cc3cn(C)c4ccccc34)ccc2O[C@@H]1CN(C)Cc1ccc(C(=O)Nc2ccccc2N)cc1`, the cytotoxicity call is reported as “inactive”.
In the case of `C[C@@H]1CN([C@H](C)CO)C(=O)c2cc(NC(=O)Cc3cn(C)c4ccccc34)ccc2O[C@H]1CN(C)Cc1ccc(Cl)c(Cl)c1`, the cytotoxicity call is reported as “active”.
